NR3A LBD binder – modulates the human NR3A ligand-binding domain; Tm shift relative to glycine control, % at 25 µM; hit rate 2.5% among 340,000; NR3A LBD differential scanning fluorimetry, Tm shift; 0% = protein alone, 100% = glycine-bound protein;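 active = melting temperature shift of at least 10% of the positive control shift, at one fixed dose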
MPTP block – inhibitors of mitochondrial permeability transition pore. isolated mouse mitochondria, Ca2+ swelling absorbance, 30 min. inhibition, % at 10 µM. hit rate 1.4% among 360,000;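 active = inhibition of 50% or more, scaled per plate between neutral and stimulator controls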
Mdm2 MdmX PPI – human Mdm2/MdmX binding inhibition; inhibition, % at 8 µM; hit rate 3% among 330,000; AID 485346; O15151+Q00987; SaOS-2 split-luciferase Mdm2/MdmX complementation, luminescence;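 active = inhibition of at least 50% at 8 µM in the primary screen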
Target sequence (O15151 whole entry, looked up): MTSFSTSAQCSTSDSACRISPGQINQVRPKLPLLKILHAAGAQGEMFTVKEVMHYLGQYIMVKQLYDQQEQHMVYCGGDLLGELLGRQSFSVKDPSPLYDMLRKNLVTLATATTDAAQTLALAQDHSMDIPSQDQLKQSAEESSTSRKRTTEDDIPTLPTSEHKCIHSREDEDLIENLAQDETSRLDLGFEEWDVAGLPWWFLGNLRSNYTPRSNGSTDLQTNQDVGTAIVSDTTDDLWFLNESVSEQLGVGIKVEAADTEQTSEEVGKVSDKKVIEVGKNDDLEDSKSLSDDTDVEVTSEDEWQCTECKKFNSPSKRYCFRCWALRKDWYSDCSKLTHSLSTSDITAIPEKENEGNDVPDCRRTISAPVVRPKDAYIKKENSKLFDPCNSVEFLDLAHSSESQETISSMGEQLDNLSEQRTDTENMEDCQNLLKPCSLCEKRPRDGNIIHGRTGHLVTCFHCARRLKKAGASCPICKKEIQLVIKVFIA
Target sequence (Q00987 whole entry, looked up): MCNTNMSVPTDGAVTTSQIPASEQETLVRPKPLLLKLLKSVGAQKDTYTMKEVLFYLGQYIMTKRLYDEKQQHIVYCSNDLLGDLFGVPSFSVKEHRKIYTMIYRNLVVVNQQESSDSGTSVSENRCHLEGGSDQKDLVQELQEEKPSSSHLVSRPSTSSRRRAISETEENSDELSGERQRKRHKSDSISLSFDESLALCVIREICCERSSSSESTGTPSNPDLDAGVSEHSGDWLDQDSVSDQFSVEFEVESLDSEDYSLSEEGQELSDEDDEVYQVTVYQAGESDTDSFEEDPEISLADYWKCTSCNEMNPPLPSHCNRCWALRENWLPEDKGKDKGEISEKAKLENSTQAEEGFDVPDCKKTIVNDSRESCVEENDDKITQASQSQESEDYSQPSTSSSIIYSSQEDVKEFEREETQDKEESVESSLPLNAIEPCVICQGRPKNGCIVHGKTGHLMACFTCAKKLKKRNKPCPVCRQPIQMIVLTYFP
Gli-Sufu antag – blocks Gli-Sufu signaling in a luciferase reporter | Sufu-KO-LIGHT fibroblasts, Gli luciferase reporter luminescence | inhibition, % at 5 µM | hit rate 0.74% among 340,000 | AID 588413;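 active = inhibition above about 55%, limit read from the data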
Beta apoptosis – beta cell apoptosis inhibition; protection from apoptosis, % (no concentration beside the values); AID 435005; INS-1E cytokine-induced death, ATP luminescence, 48 h; percent of positive-control rescue, neutral wells zero; hit rate 0.8% among 300,000;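 active = Every replicate reaches about 75%, or at least half do and their mean reaches it too, limit read from the data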;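 also: higher means more ATP so stronger rescue from cytokine killing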
CSC inhib – cancer stem cell inhibition. cancer stem cell-like cells viability, luminescence. inhibition, % at 7.5 µM. hit rate 1.1% among 300,000; in the data active = inhibition above about 75%; tested in HMLE shEcad cells
Mdm2-MdmX conf – human Mdm2/MdmX binding inhibition, confirmed; shares compounds with Mdm2 MdmX PPI; luminescent assay; inhibition, % at 8 µM; hit rate 55% among 10,000; AID 489028; in the data active = inhibition above about 40%
Full FLuc ctr – inhibits full-length luciferase, flagging false Mdm2/MdmX hits; hit rate 77% among 6,200; SaOS-2 full-length luciferase counterscreen, luminescence; AID 504607; shares compounds with Mdm2 MdmX PPI; inhibition, % at 8 µM;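 active = mean inhibition at 8 µM reaching about 37%, which flags the compound as non-specific, limit read from the data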;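 also: p53-null SaOS-2 cells with luciferase driven by a doxycycline-inducible promoter; compound on cells about two nights before reading with doxycycline added after day one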
Each line names hits and unclear results; the compound was inactive in the other large screens (follow-up assays come after a bar, where shown). Sampled rows, rich in hits. Any-hit rate of the full collection: about 6.6%.

Cn1c(=O)c2[nH]c(C=Cc3ccc4c(c3)OCO4)nc2n(C)c1=O	none (no result: Mdm2 MdmX PPI, Beta apoptosis, CSC inhib)
Cc1cccc(NC(=O)c2nc[nH]c2C(=O)NC2CCN(C(=O)OC(C)(C)C)CC2)c1	Mdm2 MdmX PPI 55, CSC inhib inconclusive | Mdm2-MdmX conf inactive
COc1cc(-c2noc(C)c2C#Cc2ccsc2)cc(OC)c1OC	Mdm2 MdmX PPI 64.7 (no result: Gli-Sufu antag) | Mdm2-MdmX conf 68.0 | Full FLuc ctr 77.8
CC(=O)c1cccc(Nc2c3c(nc4ccccc24)CCC3)c1	Mdm2 MdmX PPI 55 | Mdm2-MdmX conf 70 | Full FLuc ctr 72
Cc1ccc(C(=O)NCCNc2nc3cc(C)c(C)cc3cc2C)cc1	Mdm2 MdmX PPI 65 | Mdm2-MdmX conf inactive
O=C1c2ccccc2-c2onc3c(N4CCN(CCO)CC4)cc(N4CCN(C(=O)c5ccco5)CC4)c1c23	none
COc1ccccc1NC(=O)N1CCC(c2nc3cc(C)c(C)cc3[nH]2)CC1	Mdm2 MdmX PPI 57 | Mdm2-MdmX conf 70 | Full FLuc ctr 72
C/C(=N/NC(=O)c1nnn(-c2nonc2N)c1COc1ccccc1)c1ccc(O)cc1	Mdm2 MdmX PPI 75 | Mdm2-MdmX conf inactive
COc1ccc(C)cc1N(CC(=O)N/N=C/c1ccc2c(c1)OCO2)S(C)(=O)=O	none
CC(=O)c1cccc(NC(=O)Nc2cccnc2)c1	Mdm2 MdmX PPI 54 | Mdm2-MdmX conf 50 | Full FLuc ctr inactive
CC(=O)[C@H]1CC[C@H]2[C@@H]3CCC4=CC(=O)CC[C@]4(C)[C@H]3CC[C@]12C	none (no result: MPTP block)
CC(C)c1ccc(/C=C2\SC(=S)N(CCC(=O)N3CCCCC3CCO)C2=O)cc1 (stereo unspecified)	Mdm2 MdmX PPI 62 | Mdm2-MdmX conf 50 | Full FLuc ctr inactive
CCN(CC)C(=O)c1ncn2c1c(=O)[nH]c1ccccc12	none (no result: NR3A LBD binder, Mdm2 MdmX PPI, Gli-Sufu antag, Beta apoptosis, CSC inhib)
Cc1nc(/C(=N/O)C(N)=O)cs1	none
COCCn1c(SCC(=O)NC2CCCC2)nnc1-c1ccco1	none
CCOc1ccccc1C(=O)NCC(=O)NCC(c1ccco1)N1CCCCC1 (stereo unspecified)	none
COc1cc(SC)ccc1C(=O)Nc1nc2ccccc2[nH]1	Mdm2 MdmX PPI 100.2, Gli-Sufu antag 93.2, Beta apoptosis 106.2 | Mdm2-MdmX conf 99.2 | Full FLuc ctr inactive
CCc1nnc(NC(=O)c2c(C)nn(-c3ccccc3)c2Cl)s1	none
CC(SC1=NCCS1)C(=O)Nc1nnc(-c2ccc(Br)cc2)s1 (stereo unspecified)	Mdm2 MdmX PPI 52.2 | Mdm2-MdmX conf inactive
COc1cc(OC)c2c(-c3cccc(-c4ccc(N(C)C)cc4)c3)cc(=O)oc2c1	Mdm2 MdmX PPI 67 (no result: Beta apoptosis, CSC inhib) | Mdm2-MdmX conf 56 | Full FLuc ctr 103
Cc1ccc(Sc2ccc(CN3CCCC3)cc2[N+](=O)[O-])cc1	none
Cc1ccnc(NC(=O)CCCc2c[nH]c3ccccc23)c1	Mdm2 MdmX PPI 68 (no result: Beta apoptosis) | Mdm2-MdmX conf inactive
CCOC(=O)C1=C(C)N(CC(C)C)C(=O)C1	none
CCOC(=O)c1c(C)[nH]c(C)c1C(=O)CSc1nc2ccccc2c(=O)n1-c1ccc(CC)cc1	Mdm2 MdmX PPI 56, Beta apoptosis 110 | Mdm2-MdmX conf inactive | Full FLuc ctr 96
Cc1ccc(S(=O)(=O)Nc2cccc(C(=O)NCc3cccnc3)c2)cc1F	Mdm2 MdmX PPI 51 | Mdm2-MdmX conf 76 | Full FLuc ctr 62
N#CC(c1ccc(N)cc1)C(CC(=O)c1ccccc1)c1ccccc1 (stereo unspecified)	none (no result: NR3A LBD binder, Mdm2 MdmX PPI, Gli-Sufu antag, Beta apoptosis, CSC inhib)
Cn1c(=O)c2c(SCC(=O)Nc3ccccc3F)nc(C3CC3)nc2n(C)c1=O	Mdm2 MdmX PPI 79 | Mdm2-MdmX conf inactive
CCc1ccc(Nc2n[n+](C)c(-c3ccncc3)s2)cc1	none
CCCCCCCCCCCCCCCC[N+](C)(C)CCN(Cc1ccc(OC)cc1)c1ncccn1	NR3A LBD binder 23, Mdm2 MdmX PPI 100, Gli-Sufu antag 64, Beta apoptosis 100, CSC inhib 117 | Mdm2-MdmX conf 96 | Full FLuc ctr inactive
Cc1n[nH]c(C)c1NC(=O)CN1CCN(S(=O)(=O)c2ccc(C(F)(F)F)cc2)CC1	none (no result: Mdm2 MdmX PPI, Beta apoptosis, CSC inhib)
NC(=S)N/N=C/c1c[nH]c2ccccc12	none
Cc1ccc(S(=O)(=O)/C(C#N)=C/c2c(Oc3ccc(Cl)cc3)nc3c(C)cccn3c2=O)cc1	Mdm2 MdmX PPI 59 (no result: NR3A LBD binder, MPTP block, Gli-Sufu antag) | Mdm2-MdmX conf inactive
COc1ccc(N=Nc2ccc(O)c3ncccc23)cc1	Mdm2 MdmX PPI 77, Gli-Sufu antag 61, Beta apoptosis 104, CSC inhib 151 | Mdm2-MdmX conf 84 | Full FLuc ctr inactive
CCCc1cc(CN(C)C(=O)CC2C(=O)NCCN2Cc2ccccc2C)[nH]n1 (stereo unspecified)	none
COc1ccc(N(C)C(=O)c2cc3c(s2)-c2ccc(Cl)cc2S(=O)(=O)C3)c(OC)c1	Mdm2 MdmX PPI 56 | Mdm2-MdmX conf inactive
Cc1ccc(C(=O)c2cc([N+](=O)[O-])ccc2N2CCN(C)CC2)cc1	Mdm2 MdmX PPI 50 | Mdm2-MdmX conf 60 | Full FLuc ctr 55
CCOC(=O)c1c(NC(=O)/C=C\C(=O)O)sc(C)c1-c1ccccc1	none
COc1cccc(NC(=O)c2nc(S(C)(=O)=O)ncc2Cl)c1	Mdm2 MdmX PPI 96, CSC inhib 113 | Mdm2-MdmX conf 83 | Full FLuc ctr 60
CCOC(=O)C(CC)(CC)C(=O)/C=C/c1ccc(Br)cc1	Mdm2 MdmX PPI 71.3 (no result: CSC inhib) | Mdm2-MdmX conf inactive | Full FLuc ctr 65.5
CC(C)(C)C(=O)/C(=C/c1ccncc1)n1cncn1	Mdm2 MdmX PPI 100 | Mdm2-MdmX conf 100 | Full FLuc ctr 51
Cc1cccc(NC(=O)c2nc[nH]c2C(=O)NCCN(CCNC(=O)c2[nH]cnc2C(=O)Nc2cccc(C)c2)CCNC(=O)c2[nH]cnc2C(=O)Nc2cccc(C)c2)c1	NR3A LBD binder 14, Mdm2 MdmX PPI 86 | Mdm2-MdmX conf 51 | Full FLuc ctr 39
Cc1ccc(C)c(CSc2nc3[nH]ncc3c(=O)[nH]2)c1	Mdm2 MdmX PPI 56.0 | Mdm2-MdmX conf 68.2 | Full FLuc ctr 48.1
O=C1[C@@H]2Cc3c([nH]c4ccccc34)C(c3ccccc3)N2C(=O)CN1C1CCN(Cc2ccccc2)CC1 (stereo partly specified)	Mdm2 MdmX PPI 63.5 | Mdm2-MdmX conf inactive | Full FLuc ctr 92.5

From PubChem BioAssay
